Gal4-VP16 FLuc = Gal4-VP16 reporter inhibition counter-screen; Drosophila S2 Gal4-VP16 UAS-luciferase, luminescence, 20 h; Potency, µM (titrated, usually from 53.6 µM), inactives show at the highest dose activity, negative = inhibition, hits mostly inhibitors; actives 3.5% (n = 310,000);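 also: Gal4-VP16 expression switched on by copper sulfate through the metallothionein promoter; nearly all actives have a fitted effect of over 50% in size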
Luc counter = blocks Kinase-Glo luciferase, a counter-screen artifact; Q27757; Kinase-Glo luciferase, ATP luminescence, 8 min; Potency, µM (titrated, usually from 38.3 µM), for inactives: top-dose activity change, negative = inhibition, hits mostly inhibitors; actives 0.28% (n = 200,000); also: nearly all actives have a fitted effect of over 60% in size
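Recombinant Kinase-Glo luciferase, 10 uM ATP (linear range), luciferin; imidazole pH 7.2 / KCl / MgCl2 / Tween / BSA buffer; 8 min RT; luminescence.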
RORg inh = ROR gamma (mouse) transcription inhibition; AID 2551; P51450; actives 5.4% (n = 310,000); Potency, µM (top dose mostly 53.6 µM), for inactives: top-dose activity change, negative = inhibition, usual class: inhibitors; Drosophila S2 Gal4-RORgamma UAS-luciferase reporter, 20 h; also: nearly all actives have a fitted effect of over 60% in size
Target sequence (P51450 whole entry, looked up, the tested form may be a part): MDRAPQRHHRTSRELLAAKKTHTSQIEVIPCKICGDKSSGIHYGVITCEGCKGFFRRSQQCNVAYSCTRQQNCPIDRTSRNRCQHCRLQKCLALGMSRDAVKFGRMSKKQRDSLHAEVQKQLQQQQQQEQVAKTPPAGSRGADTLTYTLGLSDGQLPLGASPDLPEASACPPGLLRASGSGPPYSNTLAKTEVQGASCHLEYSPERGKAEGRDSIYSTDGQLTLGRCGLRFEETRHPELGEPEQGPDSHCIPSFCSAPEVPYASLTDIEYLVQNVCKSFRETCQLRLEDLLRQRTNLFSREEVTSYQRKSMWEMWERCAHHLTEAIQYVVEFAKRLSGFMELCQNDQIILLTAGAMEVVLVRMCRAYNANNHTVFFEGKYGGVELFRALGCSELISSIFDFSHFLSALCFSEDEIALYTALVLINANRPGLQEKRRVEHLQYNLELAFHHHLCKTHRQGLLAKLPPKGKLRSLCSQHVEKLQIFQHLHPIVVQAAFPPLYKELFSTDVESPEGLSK
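Drosophila S2 cells stably expressing Gal4-DBD/mouse RORγ fusion under metallothionein promoter plus UAS-luciferase; compound 1 h, then 700 uM CuSO4 induction for 20 h at ambient temperature; inhibition read as reduced luminescence.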
* marks the source's active call; other numbers are inactive results; [ ] = remark or other dose. Only some compounds are listed: those with a hit (about 6.4% of all), similar ones and a draw of the others. Calls follow the shape of the dose curve; as a rule, active = well fitted curve in the direction sought with a large enough effect; inconclusive = small, poorly fitted or top-dose-only effect, or another doubt; inactive = no such curve, though single readings can be large; an effect the other way counts as inactive or inconclusive. % is scaled to controls: 0 for no effect and ±100 for the full control effect; potency is read from the fitted curve at half-maximal effect.

Screening CC(NC(=O)CNC(=O)C1CCCCC1)c1ccc(S(N)(=O)=O)cc1 (centres undefined) returned Gal4-VP16 FLuc -2% and RORg inh -15%.
`CCC(C)NC(=O)C(=O)NCC1CCCN1CC` (centres undefined) gave Gal4-VP16 FLuc -2%[10 µM], Luc counter 0% and RORg inh 2%.
`CNc1ccc(Cl)nn1` gave Gal4-VP16 FLuc 1%, Luc counter -5% and RORg inh 3%.
`C=CC[n+]1c(-c2ccc(C)cc2)csc1Nc1c(C)n(C)n(-c2ccccc2)c1=O` gave Gal4-VP16 FLuc 3%, Luc counter 4% and RORg inh 21%.
`c1ccc2c(c1)OCC(CNc1ncnc3sccc13)O2` (centres undefined) gave Gal4-VP16 FLuc 0.5µM*, Luc counter 0% and RORg inh inconclusive.
Screening Cc1cccc(C(=O)Nc2nnc(Cc3ccccc3)s2)c1 returned Gal4-VP16 FLuc -4% and RORg inh -6%.
Screening CC(C)CC(=O)NC(=S)Nc1nc(-c2ccccc2)cs1 returned Gal4-VP16 FLuc 5.6µM*, Luc counter 3% and RORg inh 6.3µM*.
`COc1cc(/C=N/Nc2cccc3cccnc23)cc(OC)c1O` gave Gal4-VP16 FLuc inconclusive, Luc counter -3% and RORg inh 10µM*.
Screening COc1ccc(NS(=O)(=O)c2ccc(NC(C)=O)cc2)c(OC)c1 returned Gal4-VP16 FLuc 1%, Luc counter 0% and RORg inh 14%.
`S=c1[nH]ccn1Cc1ccccc1` gave Gal4-VP16 FLuc inconclusive, Luc counter -1% and RORg inh 11µM*.
For CCCOc1ccc(-c2c(C(=O)N/N=C/c3ccc(OCC)cc3)nnn2-c2nonc2N)cc1 the results were Gal4-VP16 FLuc 10µM*, Luc counter -3% and RORg inh 10µM*.
Screening OCC1O[C@@H](OC2C(O)C(CO)O[C@@]2(CO)O[C@@H]2OC(CO)C(O)C(O)C2O)C(O)C(O)C1O (some centres undefined) returned Gal4-VP16 FLuc -18%, Luc counter -1% and RORg inh -12%.
For Cc1ccnc(NC(=O)c2ccc(N3C(=O)CCC3=O)cc2)c1 the results were Gal4-VP16 FLuc inconclusive, Luc counter -22% and RORg inh -22%.
Fc1ccc(Nc2ncncc2-c2ccoc2)cc1 was read as Gal4-VP16 FLuc -1% and RORg inh -1%.
`O=C(CN1c2ccccc2Sc2ccccc21)N/N=C/c1ccc(Cl)cc1Cl` gave Gal4-VP16 FLuc -2% and RORg inh 4%.
Screening COc1ccc(Cl)cc1N=Nc1ncc[nH]1 returned Gal4-VP16 FLuc -11%, Luc counter 1% and RORg inh inconclusive.
Screening COc1ccc(NC(=S)NCc2ccco2)cc1 returned Gal4-VP16 FLuc inconclusive, Luc counter -7% and RORg inh 11µM*.
Cc1cc(OCn2ccc(C(=O)O)n2)ccc1Cl was read as Gal4-VP16 FLuc 16µM*, Luc counter -2% and RORg inh inconclusive.
Cc1c(/C=N/NC(=O)CNc2ccccc2)c2ccccn2c1C(=O)c1ccccc1 was read as Gal4-VP16 FLuc -2% and RORg inh inconclusive.
CN1CCN(NC(=O)CN2C(=O)/C(=C/c3ccccc3Cl)SC2=S)CC1 was read as Gal4-VP16 FLuc 16%[0.365 µM], Luc counter 3% and RORg inh -9%.
Screening CC1(C)OC(C(O)(c2cc(C(F)(F)F)cc(C(F)(F)F)c2)c2cc(C(F)(F)F)cc(C(F)(F)F)c2)C(C(O)(c2cc(C(F)(F)F)cc(C(F)(F)F)c2)c2cc(C(F)(F)F)cc(C(F)(F)F)c2)O1 (centres undefined) returned Gal4-VP16 FLuc 0%[10 µM] and RORg inh 4%[10 µM].
Cc1cc(C)c2nc(NNC(=O)c3ccc(S(=O)(=O)N4CCCCC4)cc3)sc2c1 was read as Gal4-VP16 FLuc 8.9µM*, Luc counter 2% and RORg inh 3.2µM*.
Screening CC1(C)OC(C(O)(c2cc(F)c(F)c(F)c2)c2cc(F)c(F)c(F)c2)C(C(O)(c2cc(F)c(F)c(F)c2)c2cc(F)c(F)c(F)c2)O1 (centres undefined) returned Gal4-VP16 FLuc -7%[10 µM] and RORg inh 13%[10 µM].
For O=C(NC1CCCC1)c1cc(=O)[nH]c2ccccc12 the results were Gal4-VP16 FLuc 4% and RORg inh inconclusive.
`S=c1[nH]nc(-c2n[nH]c3c2CCC3)n1/N=C/C=C/c1ccco1` gave Gal4-VP16 FLuc 0% and RORg inh -13%.
Screening CCC(C)C1NC(=S)N(C2CCCCC2)C1=O (centres undefined) returned Gal4-VP16 FLuc 11µM*, Luc counter 0% and RORg inh 6.3µM*.
`Cc1cc(C)c2[nH]c(C(=O)Nc3ccc4c(c3)OCO4)cc2c1` gave Gal4-VP16 FLuc -25% and RORg inh 0.4µM*.
N#CCCN(C(=O)COc1ccc(C#N)cc1)c1ccc(F)cc1 was read as Gal4-VP16 FLuc 3%, Luc counter 0% and RORg inh 34%.
Screening COc1ccccc1-n1cc(-c2ccc([N+](=O)[O-])cc2)[nH]c1=S returned Gal4-VP16 FLuc -22% and RORg inh 1.6µM*.
Screening CCc1nnc(NC(=O)c2ccc(S(=O)(=O)N(CCOC)CCOC)cc2)o1 returned Gal4-VP16 FLuc 6.3µM*, Luc counter -2% and RORg inh 2.2µM*.
For C=CCNC(=S)N/N=C/c1ccc(-c2cc(Cl)ccc2Cl)o1 the results were Gal4-VP16 FLuc -4%, Luc counter -2% and RORg inh 2%.
For c1cncc(Nc2nc(-c3cccs3)cs2)c1 the results were Gal4-VP16 FLuc 0%, Luc counter -1% and RORg inh inconclusive.
Screening CC(C)Oc1ccc(C(=O)NCCCNC(=O)c2cccnc2)cc1 returned Gal4-VP16 FLuc -3% and RORg inh 12%.
C=CCc1ccc(OCCCCNC2CCCC2)c(OC)c1 was read as Gal4-VP16 FLuc 1%, Luc counter 1% and RORg inh -1%.
Screening COc1cc(/C=N/NC(=O)/C(=C/c2ccccc2)CCO)ccc1O returned Gal4-VP16 FLuc 1%, Luc counter -2% and RORg inh 13%.
`O=C(COc1ccccc1)OC(C(=O)c1ccccc1)c1ccccc1` (centres undefined) gave Gal4-VP16 FLuc -8%, Luc counter 3% and RORg inh 11µM*.
CCC(CC)C(=O)Nc1cc(Cl)ccc1C was read as Gal4-VP16 FLuc 14%, Luc counter 0% and RORg inh 14%.
For Fc1ccccc1NC(=S)Nc1ccc(Br)cc1 the results were Gal4-VP16 FLuc inconclusive and RORg inh 11µM*.
COc1ccc2c(c1)O[C@@H](c1cccc(C(F)(F)F)c1)[C@H](OC(=O)NS(=O)(=O)c1ccc(C)cc1)C2=O was read as Gal4-VP16 FLuc -3%, Luc counter 1% and RORg inh 3%.
